About 83,000 compounds went through this panel and 20% of them were active in at least one assay; those are over-represented in the sample as a whole.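 Negative percent growth values reflect cell death: -40 means 40% of the cells present at the start died, and -100 means all died.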 Unmarked numbers belong to inactive results. Activity calls are given as the source filed them. Rule for the calls: active = growth percent below 10; inactive = the rest.
Legend:
Test in all cases: NCI-60 one-dose screen, 48 h (100 = growth as untreated, 0 = no growth, -100 = all killed)
Settings in all cases: 10 µM
HT29 colon = test system: HT29 colon
SNB-75 CNS = test system: SNB-75 CNS
SNB-19 CNS = test system: SNB-19 CNS
U251 CNS = test system: U251 CNS
PC-3 prostate = test system: PC-3 prostate
SK-MEL-5 melanoma = test system: SK-MEL-5 melanoma
UACC-62 melanoma = test system: UACC-62 melanoma
LOX IMVI melanoma = test system: LOX IMVI melanoma
SK-MEL-28 melanoma = test system: SK-MEL-28 melanoma
SN12C renal = test system: SN12C renal
UO-31 renal = test system: UO-31 renal
TK-10 renal = test system: TK-10 renal
ACHN renal = test system: ACHN renal
CAKI-1 renal = test system: CAKI-1 renal
CCRF-CEM leukemia = test system: CCRF-CEM leukemia
MOLT-4 leukemia = test system: MOLT-4 leukemia
SR leukemia = test system: SR leukemia
SK-MEL-2 melanoma = test system: SK-MEL-2 melanoma
EKVX NSCLC = test system: EKVX NSCLC
A498 renal = test system: A498 renal

| Compound | growth (HT29 colon) | growth (SNB-75 CNS) [%] | growth (SNB-19 CNS) [%] | growth (U251 CNS) [%] | growth (PC-3 prostate) [%] | growth (SK-MEL-5 melanoma) | growth (UACC-62 melanoma) | growth (LOX IMVI melanoma) [%] | growth (SK-MEL-28 melanoma) [%] | growth (SN12C renal) [%] | growth (UO-31 renal) | growth (TK-10 renal) [%] | growth (ACHN renal) [%] | growth (CAKI-1 renal) [%] | growth (CCRF-CEM leukemia) | growth (MOLT-4 leukemia) | growth (SR leukemia) | growth (SK-MEL-2 melanoma) | growth (EKVX NSCLC) [%] | growth (A498 renal) [%] |
| --- | --- | --- | --- | --- | --- | --- | --- | --- | --- | --- | --- | --- | --- | --- | --- | --- | --- | --- | --- | --- |
| FC(F)(F)c1ccc2nc(-c3nc(-c4ccccc4)n4ccccc34)[nH]c2c1 | 14.7% | 66.9 | 116 | 59.5 | 39.6 | 84.1% | 103% | 20.6 | 98.4 | 53 | 80.9% | 94.2 | 81.1 | 99.9 | 52% | 47.8% | 19.6% |  |  |  |
| O=C(CC(c1ccccc1)N1CCOCC1)c1ccccc1 (centres undefined) | 90.1% | 85.8 | 85 | 80.8 | 72.1 | 97.2% | 93.6% | 89 |  | 88.5 | 75.7% | 99.7 | 103 | 98.8 | 79.6% | 82.3% | -32.7% (active) | 94.7% | 89.3 |  |
| COc1ccc(Oc2nc(NC3CCCC3)nc(Sc3ccc(OC)cc3)n2)cc1 | 43.7% | 75.3 | 90.9 | 44.4 | 43 | 45.7% | 71.1% | 72.6 | 86 | 78.9 | 57.5% | 109 | 79.5 | 49.3 | 53.2% | 40.2% | 45.7% |  |  |  |
| COc1ccc(/C=C/C(C)=N/OCC(=O)O)cc1 | 105% | 100 | 103 | 95.2 | 94.4 | 101% | 113% | 96.9 | 114 | 105 | 95.9% | 87.5 | 106 | 106 | 95.7% | 86.8% | 93.4% |  |  | 72.8 |
| CC(=O)O[C@]1(C)CC[C@H]2[C@H](CNCCc3ccc(Cl)cc3)C(=O)O[C@@H]2C2=C(C)C(=O)C[C@H]21 | 90% | 64.1 | 79.4 | 91.3 | 86.9 | 92.2% | 97.9% |  | 101 | 94.2 | 78.1% | 97.7 | 96.2 | 98.5 | 83.6% | 71% | 81.4% |  |  | 86.9 |
| CC/C(=C(/c1ccc(OCCN(C)C)cc1)c1ccc(OC(=O)CCC(=O)c2c(C)[nH]c(/C=C3\N=C(c4ccc[nH]4)C=C3OC)c2C)cc1)c1ccccc1 | 6.7% (active) | 28.3 | 72.7 | 12.5 | 19.3 | 2.36% (active) | -13.8% (active) |  | 62.1 | 35.9 | 5.9% (active) | 21.7 | 30.4 | 18.8 | 6.12% (active) | 3.77% (active) | -21% (active) | -11.4% (active) |  | 50.3 |
| N=C(N)c1ccc(-c2ccc(-c3ccco3)o2)cc1 | 5.15% (active) | 22.2 | 68.4 | 53.5 | 59.8 | 76% | 95.9% |  | 75.1 | 69.3 | 55% | 109 | 79.4 | 54.5 |  | 31.3% | -17.8% (active) |  |  | 33.3 |
| COC(=O)C(=C\c1ccc2c(c1)OCO2)/C(=C/c1ccc2c(c1)OCO2)C(=O)OC | 88.9% | 87.7 | 106 | 98.5 | 93.8 | 101% | 98.6% |  | 103 | 112 | 90.3% | 100 | 94.3 | 94.7 | 101% | 105% | 98.8% | 102% |  | 106 |

— PubChem BioAssay (NCI)
